Data taken from PubChem BioAssay AID1159580 (chemical genetic matrix, 2015).
Hit rate of the full screen: of about 5,500 compounds, about 2,000 (36%) were called active. Another 18% or so got no clear call; they are omitted. No stated cut-off is given here; in the data, active means normalized growth mostly below about 0.91 (no sharp cut-off); inconclusive means no clear call, values can overlap the other calls; inactive means mostly above about 0.92. This is one part of the list.

Test: chemical genetic growth profiling, strain panel (AID 1159580);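 further: tested at 20 µM; growth read once vehicle control cultures reached saturation at 30 °C; 1 = growth at the plate median or of vehicle wells; lower values mean less growth of the strain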
Conditions: growth OD
[1] = S. cerevisiae deletion strains, locus YAL013W, strain DEP1, active compounds read low
[2] = S. cerevisiae deletion strains, locus YBR229C, strain ROT2, active compounds read low
[3] = S. cerevisiae deletion strains, locus YDL101C, strain DUN1, active compounds read low
[4] = S. cerevisiae deletion strains, locus YDR150W, strain NUM1, active compounds read low
[5] = S. cerevisiae deletion strains, locus YEL061C, strain CIN8, active compounds read low
[6] = S. cerevisiae deletion strains, locus YGR078C, strain PAC10, active compounds read low
[7] = S. cerevisiae deletion strains, locus YHR030C, strain SLT2, active compounds read low
[8] = S. cerevisiae deletion strains, locus YHR087W, strain rtc3, active compounds read low
[9] = S. cerevisiae deletion strains, locus YJR043C, strain POL32, active compounds read low
[10] = S. cerevisiae deletion strains, locus YJR075W, strain HOC1, active compounds read low
[11] = S. cerevisiae deletion strains, locus YKL190W, strain CNB1, active compounds read low
[12] = S. cerevisiae deletion strains, locus YLR039C, strain RIC1, active compounds read low
[13] = S. cerevisiae deletion strains, locus YLR058C, strain SHM2 (second series), active compounds read low
[14] = S. cerevisiae deletion strains, locus YLR085C, strain ARP6, active compounds read low
[15] = S. cerevisiae deletion strains, locus YLR262C, strain YPT6, active compounds read low
[16] = S. cerevisiae deletion strains, locus YML094W, strain GIM5, active compounds read low
[17] = S. cerevisiae deletion strains, locus YMR219W, strain ESC1, active compounds read low
[18] = S. cerevisiae deletion strains, locus YMR263W, strain SAP30, active compounds read low
[19] = S. cerevisiae deletion strains, locus YNL153C, strain GIM3, active compounds read low
[20] = S. cerevisiae deletion strains, locus YNL298W, strain CLA4 (second series), active compounds read low
[21] = S. cerevisiae deletion strains, locus YNL322C, strain KRE1, active compounds read low
[22] = S. cerevisiae deletion strains, locus YNR030W, strain Alg12, active compounds read low
[23] = S. cerevisiae deletion strains, locus YPL055C, strain LGE1, active compounds read low
[24] = S. cerevisiae deletion strains, locus YPL241C, strain CIN2, active compounds read low
[25] = S. cerevisiae deletion strains, locus YPR135W, strain CTF4, active compounds read low
[26] = S. cerevisiae deletion strains, locus YHR079C, strain IRE1, active compounds read low
[27] = S. cerevisiae deletion strains, locus YJL095W, strain BCK1, active compounds read low
[28] = S. cerevisiae deletion strains, locus YJR066W, strain TOR1, active compounds read low
[29] = S. cerevisiae deletion strains, locus YLR113W, strain HOG1, active compounds read low
[30] = S. cerevisiae deletion strains, locus YNL183C, strain NPR1, active compounds read low
[31] = S. cerevisiae deletion strains, locus YOR231W, strain MKK1, active compounds read low
[32] = S. cerevisiae deletion strains, locus YPL256C, strain CLN2, active compounds read low

Measured: normalized growth

CN(C)c1ccc(/C=N\NC(=O)CCc2ccc(O)cc2)c(Cl)c1
inactive: [1] 1.01 | [2] 0.998 | [3] 1.05 | S. cerevisiae deletion strains, locus YDL134C, strain PPH21, active compounds read low 1.01 | [4] 1.01 | [5] 0.974 | [6] 1.02 | [7] 0.992 | [8] 0.995 | [9] 1.01 | [10] 1.01 | [11] 1.01 | [12] 0.951 | [13] 1.01 | [14] 0.999 | [15] 0.946 | [16] 0.974 | [17] 1.01 | [18] 1.02 | S. cerevisiae deletion strains, locus YMR307W, strain GAS1, active compounds read low 0.97 | [19] 1 | [20] 0.999 | [21] 1.01 | [22] 1.01 | [23] 0.985 | [24] 0.967 | [25] 1.01

CCOC(=O)CCc1cc(N=Cc2cc(Br)ccc2O)c(O)c(N=Cc2cc(Br)ccc2O)c1
active: S. cerevisiae deletion strains, locus YGR092W, strain DBF2, active compounds read low 0.371 | [7] 0.562 | [29] 0.65 | [32] 0.579
inactive: S. cerevisiae deletion strains, locus YAR019C, strain CDC15, active compounds read low 0.963 | S. cerevisiae deletion strains, locus YBL105C, strain PKC1, active compounds read low 0.959 | S. cerevisiae deletion strains, locus YBR135W, strain CKS1, active compounds read low 0.968 | S. cerevisiae deletion strains, locus YBR136W, strain MEC1, active compounds read low 0.966 | S. cerevisiae deletion strains, locus YBR160W, strain CDC28, active compounds read low 0.959 | S. cerevisiae deletion strains, locus YDL017W, strain CDC7, active compounds read low 0.962 | S. cerevisiae deletion strains, locus YDL028C, strain MPS1, active compounds read low 0.968 | [3] 0.967 | S. cerevisiae deletion strains, locus YDL108W, strain KIN28, active compounds read low 0.959 | S. cerevisiae deletion strains, locus YDL132W, strain cdc53, active compounds read low 0.961 | S. cerevisiae deletion strains, locus YDL214C, strain PRR2, active compounds read low 0.834 | S. cerevisiae deletion strains, locus YDR052C, strain DBF4, active compounds read low 0.953 | S. cerevisiae deletion strains, locus YDR054C, strain cdc34, active compounds read low 0.951 | S. cerevisiae deletion strains, locus YDR226W, strain ADK1, active compounds read low 0.979 | S. cerevisiae deletion strains, locus YDR477W, strain SNF1, active compounds read low 0.805 | S. cerevisiae deletion strains, locus YER123W, strain YCK3, active compounds read low 0.66 | S. cerevisiae deletion strains, locus YER133W, strain GLC7, active compounds read low 0.788 | S. cerevisiae deletion strains, locus YFL009W, strain cdc4, active compounds read low 0.962 | S. cerevisiae deletion strains, locus YFL029C, strain CAK1, active compounds read low 0.955 | S. cerevisiae deletion strains, locus YFR003C, strain YPI1, active compounds read low 0.961 | S. cerevisiae deletion strains, locus YFR019W, strain FAB1, active compounds read low 0.877 | S. cerevisiae deletion strains, locus YFR028C, strain CDC14, active compounds read low 0.974 | S. cerevisiae deletion strains, locus YGR040W, strain KSS1, active compounds read low 0.824 | S. cerevisiae deletion strains, locus YGR052W, strain FMP48, active compounds read low 0.768 | [26] 0.622 | S. cerevisiae deletion strains, locus YHR082C, strain KSP1, active compounds read low 0.843 | S. cerevisiae deletion strains, locus YHR205W, strain SCH9, active compounds read low 0.87 | S. cerevisiae deletion strains, locus YIL147C, strain SLN1, active compounds read low 0.962 | [27] 0.643 | S. cerevisiae deletion strains, locus YJL128C, strain PBS2, active compounds read low 0.942 | S. cerevisiae deletion strains, locus YJL157C, strain FAR1, active compounds read low 0.773 | S. cerevisiae deletion strains, locus YJR016C, strain ILV3, active compounds read low 0.968 | S. cerevisiae deletion strains, locus YJR066W, strain TOR1 (second series), active compounds read low 0.764 | [28] 0.727 | S. cerevisiae deletion strains, locus YKL048C, strain ELM1, active compounds read low 0.873 | S. cerevisiae deletion strains, locus YKL067W, strain YNK1, active compounds read low 0.823 | S. cerevisiae deletion strains, locus YKL101W, strain HSL1, active compounds read low 0.833 | S. cerevisiae deletion strains, locus YKL193C, strain SDS22, active compounds read low 0.965 | S. cerevisiae deletion strains, locus YKL203C, strain TOR2, active compounds read low 0.786 | S. cerevisiae deletion strains, locus YLR133W, strain CKI1, active compounds read low 0.804 | S. cerevisiae deletion strains, locus YLR403W, strain SFP1, active compounds read low 0.75 | S. cerevisiae deletion strains, locus YML070W, strain DAK1, active compounds read low 0.727 | S. cerevisiae deletion strains, locus YMR001C, strain CDC5, active compounds read low 0.961 | S. cerevisiae deletion strains, locus YMR205C, strain PFK2 (second series), active compounds read low 0.841 | S. cerevisiae deletion strains, locus YMR277W, strain FCP1, active compounds read low 0.971 | S. cerevisiae deletion strains, locus YNL006W, strain LST8, active compounds read low 0.976 | S. cerevisiae deletion strains, locus YNL020C, strain ARK1, active compounds read low 0.79 | S. cerevisiae deletion strains, locus YNL161W, strain CBK1, active compounds read low 0.959 | [30] 0.754 | S. cerevisiae deletion strains, locus YNL207W, strain RIO2, active compounds read low 0.957 | S. cerevisiae deletion strains, locus YNL222W, strain SSU72, active compounds read low 0.975 | S. cerevisiae deletion strains, locus YNL307C, strain MCK1 (second series), active compounds read low 0.76 | S. cerevisiae deletion strains, locus YOL078W, strain AVO1, active compounds read low 0.965 | S. cerevisiae deletion strains, locus YOL136C, strain PFK27, active compounds read low 0.679 | S. cerevisiae deletion strains, locus YOR061W, strain CKA2, active compounds read low 0.809 | S. cerevisiae deletion strains, locus YOR119C, strain RIO1, active compounds read low 0.84 | [31] 0.657 | S. cerevisiae deletion strains, locus YOR329C, strain SCD5, active compounds read low 0.961 | S. cerevisiae deletion strains, locus YPL031C, strain PHO85, active compounds read low 0.8 | S. cerevisiae deletion strains, locus YPL153C, strain RAD53, active compounds read low 0.784 | S. cerevisiae deletion strains, locus YPL204W, strain HRR25, active compounds read low 0.754 | S. cerevisiae deletion strains, locus YPL209C, strain IPL1, active compounds read low 0.964 | S. cerevisiae deletion strains, locus YPR025C, strain CCL1, active compounds read low 0.954 | S. cerevisiae deletion strains, locus YPR106W, strain ISR1, active compounds read low 0.98 | S. cerevisiae deletion strains, locus YPR111W, strain DBF20, active compounds read low 0.958 | S. cerevisiae deletion strains, strain NNK1, active compounds read low 0.964 | S. cerevisiae deletion strains, strain TSCII, active compounds read low 0.96

CCOC(=O)CCc1cc(N=Cc2cc(Cl)cc(Cl)c2O)c(O)c(N=Cc2cc(Cl)cc(Cl)c2O)c1
active: [1] 0.257 | [2] 0.225 | [3] 0.48 | [4] 0.328 | [5] 0.254 | [6] 0.14 | [7] 0.126 | [8] 0.0846 | S. cerevisiae deletion strains, locus YJL187C, strain SWE1, active compounds read low 0.204 | [9] 0.403 | [10] 0.245 | [11] 0.537 | [12] 0.164 | [13] 0.598 | [14] 0.14 | [15] 0.156 | [16] 0.243 | [17] 0.278 | [18] 0.354 | [19] 0.454 | [20] 0.411 | [21] 0.935 | [22] 0.63 | [23] 0.212 | [24] 0.476 | [25] 0.558 | S. cerevisiae strains, strain wild type, active compounds read low 0.555

C#CCN(C)C(C)Cc1ccccc1 (stereo not drawn)
inactive: [7] 1.01 | [26] 1.03 | [27] 1.02 | [28] 0.95 | [29] 0.994 | [30] 0.959 | [31] 1.02 | [32] 0.989
